Compound activity (PubChem)
CF NFkB block: inhibitors of PAF-induced NF-kB signaling, primary screen, cell-based, GFP fluorescence, uHTS | KKLEB NF-kB-GFP reporter, GFP fluorescence overnight | inhibition, % at 5 µM | 360,000 tested, 0.86% active;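 active = at least 50% inhibition at 5 µM, scaled per plate between neutral and stimulator controls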;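 note: PAF is a Pseudomonas aeruginosa culture filtrate used as stimulus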
KKLEB tox: cytotoxicity in KKLEB CF airway cells, primary screen, cytotoxicity control for CF NF-kB inhibitor project, cell-based, uHTS, fluorescence assay plates | KKLEB CF airway cells viability, ATPlite luminescence, overnight; active compounds read low; cells stimulated with P. aeruginosa culture filtrate | activity change (cytotoxicity), % at 5 µM | 360,000 tested, 0.36% active;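 active = corrected activity change at or below -50% at 5 µM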
HSP90 refold inh: HSP90 inhibitors, primary screen, cell lysate, luminescence | Heat shock protein HSP 90 (rabbit reticulocyte lysate; luciferase refolding) | Rabbit reticulocyte lysate, luciferase refolding luminescence, 3 h | inhibition, % at 5.6 µM | 290,000 tested, 0.91% active;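 active = inhibition above the screen-wide mean plus 3 SD, computed separately per campaign, cut at about 16% in these data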;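 note: inhibitors lower the luminescence because luciferase stays unfolded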
Mdm2 MdmX PPI: inhibitors of human Mdm2-MdmX association, primary screen, cell-based, luminescence, split luciferase, SaOS-2, uHTS. SaOS-2 split-luciferase Mdm2/MdmX complementation. inhibition, % at 8 µM. 330,000 tested, 3% active;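 active = inhibition of at least 50% at 8 µM in the primary screen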
Target sequence (O15151 whole entry, looked up): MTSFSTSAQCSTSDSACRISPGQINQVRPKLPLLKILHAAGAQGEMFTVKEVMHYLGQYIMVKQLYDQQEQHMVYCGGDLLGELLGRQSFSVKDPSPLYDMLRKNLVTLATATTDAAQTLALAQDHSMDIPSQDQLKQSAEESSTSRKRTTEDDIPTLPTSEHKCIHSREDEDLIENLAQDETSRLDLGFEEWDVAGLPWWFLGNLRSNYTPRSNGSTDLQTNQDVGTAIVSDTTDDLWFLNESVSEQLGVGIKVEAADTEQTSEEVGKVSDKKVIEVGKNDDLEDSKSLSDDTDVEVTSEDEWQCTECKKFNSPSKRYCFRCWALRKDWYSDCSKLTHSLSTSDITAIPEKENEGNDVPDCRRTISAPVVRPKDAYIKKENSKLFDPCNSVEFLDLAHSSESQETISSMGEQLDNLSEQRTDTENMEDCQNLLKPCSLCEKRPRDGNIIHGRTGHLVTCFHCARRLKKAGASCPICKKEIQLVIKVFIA
Target sequence (Q00987 whole entry, looked up): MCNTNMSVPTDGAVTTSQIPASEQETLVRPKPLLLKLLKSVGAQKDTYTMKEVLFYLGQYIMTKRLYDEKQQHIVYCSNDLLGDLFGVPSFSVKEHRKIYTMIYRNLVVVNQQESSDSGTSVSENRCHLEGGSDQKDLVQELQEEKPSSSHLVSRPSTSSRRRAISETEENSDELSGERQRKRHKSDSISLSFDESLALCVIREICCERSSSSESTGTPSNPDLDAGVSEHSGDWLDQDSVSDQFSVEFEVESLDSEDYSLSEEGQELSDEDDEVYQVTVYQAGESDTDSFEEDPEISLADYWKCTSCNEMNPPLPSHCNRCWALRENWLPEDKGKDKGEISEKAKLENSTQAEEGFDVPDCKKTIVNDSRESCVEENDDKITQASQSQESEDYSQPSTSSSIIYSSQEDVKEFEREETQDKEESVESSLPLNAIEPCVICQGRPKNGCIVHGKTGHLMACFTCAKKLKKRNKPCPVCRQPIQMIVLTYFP
Peg3 prom inh: Peg3 promoter-driven luciferase inhibitors, primary screen, cell-based, HeLa, luciferase luminescence; AID 588405, 2011; HeLa PEG-Prom luciferase reporter, overnight; 360,000 tested, 1.7% active; inhibition, % at 20 µM;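 active = inhibition of at least 50% at 20 µM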
LGR2 antag: inhibitors of bursicon-induced LGR2 CRE-luciferase signal, primary screen, cell-based, HEK293, CRE-luciferase reporter, bursicon stimulation; AID 720647, 2013; Drosophila bursicon receptor LGR2 (rickets); bursicon-stimulated, 4 h; inhibition, % at 9.99 µM; 380,000 tested, 0.35% active;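 active = drop in luminescence signal, shown as inhibition above about 50% in the replicate tests, limit read from the data, passing the limit was not always enough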;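 note: agonist challenge used bursicon conditioned medium at about half maximal strength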
Mdm2-MdmX conf: Mdm2-MdmX complex disruptors, retested hits, confirmation, luminescence, single concentration | shares compounds with Mdm2 MdmX PPI | Mdm2-MdmX binding, luminescent assay | inhibition, % at 8 µM | 10,000 tested, 55% active | AID 489028, 2010; in the data active = inhibition above about 40%
FLuc counter: full-length luciferase signal inhibition, confirmation, counter-screen for Mdm2/MdmX interaction inhibitor project, cell-based, single concentration, SaOS-2. shares compounds with Mdm2 MdmX PPI. SaOS-2 full-length luciferase counterscreen, luminescence. inhibition, % at 8 µM. 6,200 tested, 77% active. AID 504607, 2011;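 active = mean inhibition at 8 µM reaching about 37%, which flags the compound as non-specific, limit read from the data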;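 note: p53-null SaOS-2 cells with luciferase driven by a doxycycline-inducible promoter; compound on cells about two nights before reading with doxycycline added after day one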
A number is an active result; i = inactive; nt = no result shown. This is a sample that favours compounds with a hit; in the whole collection about 3.6% have one here.

SMILES | CF NFkB block | KKLEB tox | HSP90 refold inh | Mdm2 MdmX PPI | Peg3 prom inh | LGR2 antag | Mdm2-MdmX conf | others
O=C(C[C@H]1C[C@@H]2c3cc(NS(=O)(=O)c4ccc(F)cc4)ccc3O[C@@H]2[C@@H](CO)O1)NCc1ccccc1F | nt | nt | nt | nt | nt | i | nt
C[C@@H]1CCCCO[C@@H](CN(C)Cc2ccc(Cl)c(Cl)c2)[C@@H](C)CN([C@H](C)CO)C(=O)c2cc(NS(C)(=O)=O)ccc2O1 | nt | nt | nt | nt | nt | i | nt
C[C@@H]1CCCCO[C@H](CN(C)S(C)(=O)=O)[C@@H](C)CN([C@@H](C)CO)C(=O)c2cc(NS(=O)(=O)c3ccc(F)cc3)ccc2O1 | nt | nt | nt | nt | nt | i | nt
COc1cccc(-c2ccc3c(c2)[C@H]2[C@H](CCN2C(=O)C2CC2)[C@@H](CO)N3)c1 | nt | nt | nt | nt | nt | i | nt
O=C1c2ccccc2OC2(C=Cc3ccccc3O2)N1Cc1ccccc1 (stereo not drawn) | i | i | i | 54 | i | i | 48 | FLuc counter=40
COC(=O)[C@@]1(Cc2ccccc2)[C@H]2C(=O)N(Cc3ccccc3)C(=O)[C@H]2[C@H]2CN=C(SCc3ccccc3)N21 | i | i | nt | 88.8 | i | i | 85.5 | FLuc counter=i
CCN(CC)S(=O)(=O)c1ccc2oc(SCC(=O)Nc3cc(C)on3)nc2c1 | i | i | nt | 54.9 | i | i | 56.7 | FLuc counter=52.5
C[C@@H]1CN([C@H](C)CO)C(=O)c2cc(C#CC3CC3)cnc2O[C@@H]1CN(C)C(=O)CC1CC1 | nt | nt | nt | nt | nt | i | nt
O=C(CSc1nc2c(sc3ccccc32)c(=O)n1CCCN1CCCC1)NCc1ccccc1 | i | i | i | 54.0 | i | i | i
COc1cccc(CNC(=O)[C@@H]2[C@@H](CO)[C@@H]3Cn4c(cccc4=O)[C@H]2N3C(=O)C2CC2)c1 | nt | nt | nt | nt | nt | i | nt
COc1ccc(/C=C/c2cc[n+](C(=O)Cc3ccccc3)cc2)cc1 | i | i | i | 62.7 | i | nt | 52.5 | FLuc counter=44.8
Cc1ccc(/C=N/Nc2ccnc3cc(Cl)ccc23)c(C)c1 | i | i | i | 100.3 | 110.8 | nt | i
CCC(=O)Nc1ccc(S(=O)(=O)N2CCc3ccccc32)cc1 | i | i | i | i | i | i | nt
O=C(NNC(=O)c1cc2ccccc2cc1O)c1cccs1 | i | i | i | i | i | i | nt
Oc1cccc2ccc(Nc3ccccn3)nc12 | 60 | -67 | i | 72 | 102 | nt | 100 | FLuc counter=52
